Test results from the supplement of paper PMC10338343.
± gives the standard deviation.

Assays:
[1] = test system: MILI (PIWIL2) piRISC loaded with L1MC piRNA (26 nt); assay: pre-steady-state target cleavage rate (min^-1); guide: L1MC piRNA 5'p-UAACUAAAUACUAUGCAAGCUGUAGG; higher = faster piRNA-guided slicing of the target
Procedure, shortened: (§1)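 The method was Cleave-'n-Seq, in which uncleaved targets from a transcribed, DNA-blocked target RNA library were sequenced after exposure to active affinity-purified piRISC carrying one synthetic guide, with or without GTSF1 partner protein. Reactions contained 0.1 nM library, 1 nM piRISC and, where present, 500 nM GTSF1 in HEPES–potassium acetate buffer at 33 °C for 0–8 or 0–960 min. Reads were normalised to depth and to weakly complementary targets, three trials were pooled, and k3 was capped at 0.0001 min^-1. The pre-steady-state cleavage rate came from a burst-and-steady-state fit.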

[2] = test system: EfPiwi piRISC loaded with L1MC piRNA (26 nt); assay: pre-steady-state target cleavage rate (min^-1); auxiliary factor: 500 nM Ephydatia muelleri Gtsf1; guide: L1MC piRNA 5'p-UAACUAAAUACUAUGCAAGCUGUAGG; MIWI and MILI are mouse PIWI proteins and EfPiwi is from a freshwater sponge; tags in brackets are library labels; higher = faster piRNA-guided slicing of the target
Procedure, shortened: as §1

[3] = auxiliary factor: 500 nM mouse GTSF1
[4] = auxiliary factor: none (no GTSF1)

| Sequence | pre-steady-state target cleavage rate [1, 3] | pre-steady-state target cleavage rate [1, 4] | pre-steady-state target cleavage rate [2] |
| --- | --- | --- | --- |
| UCCUGGUACAGCUUGCAUAGUAUUUAGAUA | 0.149 ± 0.033 | 0.00493 ± 0.0028 | 0.00705 ± 0.0034 |
| UCCUGGAUCACGAUGCAUAGUAUUUAGUUA | 0.134 ± 0.013 | 0.00516 ± 0.0028 | 0.0115 ± 0.004 |
| UCCUGGAUCAGCUUGCAUAGUAUUUUAGUUA | 0.23 ± 0.025 | 0.0107 ± 0.0028 | 0.0214 ± 0.0071 |
| UCCUGGUACAGCUUGCAUAGUAUUUUGUUA | 0.118 ± 0.024 | 0.00398 ± 0.0037 | 0.00618 ± 0.003 |
| UCCUGGUACACCUUGCAUAGUAAUUAGUUA | 0.491 ± 0.14 | 0.00374 ± 0.0032 | 0.00464 ± 0.0027 |
| UCCUGGAUGAGCUGGCAUAGUAUUUAGUUA | 0.185 ± 0.016 | 0.0101 ± 0.0034 | 0.0103 ± 0.0035 |
| UCCUGGAUCAGCUGUGCAUAGUAUUUAGUUA | 0.232 ± 0.017 | 0.0109 ± 0.0034 | 0.0791 ± 0.016 |
| UCCUGGAUGUGCUUUGCAUAGUAUUUAGUUA | 0.157 ± 0.016 | 0.0132 ± 0.0033 | 0.00805 ± 0.003 |
| UCCUGCUACAGGUUGCUUAGUAUUUAGUUA | 0.227 ± 0.012 | 0.0118 ± 0.0038 | 0.0276 ± 0.0074 |
| UCCUCCUACAGCUUGCUUAGUAUAUAGUUA | 0.271 ± 0.024 | 0.00356 ± 0.0021 | 0.0127 ± 0.0069 |
| UCCUGGAACAGCUUGGAUAGUAUUUAGUAA | 0.198 ± 0.023 | 0.00431 ± 0.0019 | 0.00371 ± 0.002 |
| UCCUGCUUCAGCUUGCAUAGUAUUUUGUUA | 0.144 ± 0.025 | 0.00322 ± 0.0024 | 0.00635 ± 0.0022 |
| UCCUGGAACAGGUUGCAUAGUAUUUAGUAA | 0.232 ± 0.02 | 0.00824 ± 0.0023 | 0.00828 ± 0.0031 |
| UCCUGGAUCAGCUUGCUUAGUAUUAAGUUA | 0.129 ± 0.016 | 0.00516 ± 0.0021 | 0.00376 ± 0.0025 |
| UCCUGCGUACAGCUUGCAUAGUAUUUAGUUA | 0.314 ± 0.021 | 0.0109 ± 0.0033 | 0.0434 ± 0.012 |
| UCCUGCUACAGCUUGCAUAGUAUUUAGUUC [g2:g25:cont:t1C] | 0.317 ± 0.021 | 0.0145 ± 0.0033 | 0.0645 ± 0.016 |
| UCCUGGAACAGCUUGCAUAGUAUUUAGUUA [g2:g23:cont:t1A] | 0.297 ± 0.019 | 0.0103 ± 0.0024 | 0.0806 ± 0.018 |
| UCCUGGUACAGGUAGCAUAGUAUUUAGUUA | 0.21 ± 0.021 | 0.00976 ± 0.0036 | 0.00853 ± 0.0036 |
| UCCUGCUACAGGAUGCAUAGUAUUUAGUAA | 0.301 ± 0.044 | 0.00446 ± 0.0019 | 0.00317 ± 0.0021 |
| UCCUGGUACACCUUGCAUAGUAUUUAGUAA | 0.182 ± 0.043 | 0.00413 ± 0.0031 | 0.00351 ± 0.0028 |
| UCCUGCUACAGCUUGACAUAGUAUUUAGUUA | 0.226 ± 0.018 | 0.00448 ± 0.0026 | 0.00916 ± 0.0026 |
| UCCUGGAUGUGCUUGCAUAGUAUGUUAGUUA | 0.0646 ± 0.012 | 0.00452 ± 0.0032 | 0.00406 ± 0.0038 |
| UCCUGCUUCAGCUAGCAUAGUAUUUAGUUA | 0.322 ± 0.02 | 0.00715 ± 0.0018 | 0.0566 ± 0.015 |
| UCCUCCUACAGCUUGCAUAGUAUAAAGUUA | 0.137 ± 0.023 | 0.00301 ± 0.0023 | 0.00527 ± 0.0031 |
| UCCUGGAUGAGCUUGCAUAGUAUUUAGUAA | 0.218 ± 0.019 | 0.00773 ± 0.0026 | 0.00367 ± 0.0022 |

| Sequence | pre-steady-state target cleavage rate [1, 3] | pre-steady-state target cleavage rate [1, 4] | pre-steady-state target cleavage rate [2] |
| --- | --- | --- | --- |
| UCCUGGAUGUCGAUGUAUAGUAUUUAGUUA | 0.0919 ± 0.011 | 0.0069 ± 0.002 | 0.00398 ± 0.003 |
| UCCUGGAUGAGCUUGCAUAGUAUUUUGUUA | 0.204 ± 0.04 | 0.00454 ± 0.0024 | 0.00491 ± 0.0017 |
| UCCUGCUACAGGUUGCAUAGUAUUUUGUUA | 0.165 ± 0.028 | 0.00477 ± 0.0031 | 0.0057 ± 0.0026 |
| UCCUGGUACAGCGUGCAUAGUAUUUAGUUA | 0.225 ± 0.031 | 0.00988 ± 0.0044 | 0.0121 ± 0.004 |
| UCCUGGAUGUCGUUAGCAUAGUAUUUAGUUA | 0.0539 ± 0.012 | 0.00456 ± 0.0029 | 0.00456 ± 0.0035 |
| UCCUCCUACAGCUUGCAUAGAUAUUUAGUUA | 0.0178 ± 0.0058 | 0.00345 ± 0.0022 | 0.00501 ± 0.0032 |
| UCCUCCUACAGGUUGCUUAGUAUUUAGUUA | 0.237 ± 0.011 | 0.00975 ± 0.0027 | 0.0231 ± 0.0065 |
| UCCUGCUACGCUUGCAUAGUAUUUAGUUA | 0.291 ± 0.025 | 0.0067 ± 0.0024 | 0.0122 ± 0.0033 |
| UCCUGGAACAGCUUGGAUAGUAAUUAGUUA | 0.21 ± 0.025 | 0.00493 ± 0.0022 | 0.00719 ± 0.0026 |
| UCCUGGAACAGAUUGCAUAGUAUUUAGUUA | 0.284 ± 0.012 | 0.0113 ± 0.0023 | 0.0572 ± 0.014 |
| UCCUGGAUUAGCUUGCAUAGUAUUUAGUUA | 0.232 ± 0.016 | 0.00961 ± 0.0024 | 0.0447 ± 0.011 |
| UCCUGGAACAGGUUGCAUUGUAUUUAGUUA | 0.157 ± 0.014 | 0.00837 ± 0.0019 | 0.00526 ± 0.0019 |
| UCCUGCUACAGCAUGCAUAGUAUUUAGUAA | 0.277 ± 0.03 | 0.00478 ± 0.0028 | 0.00673 ± 0.0029 |
| UCCUGGAUCAGCUUGCAUAAUAUUUAGUUA | 0.253 ± 0.031 | 0.00396 ± 0.0026 | 0.0108 ± 0.0031 |
| UCCUCCUACAGCUUGCAUAGUAUUUGAGUUA | 0.199 ± 0.028 | 0.00484 ± 0.0026 | 0.00541 ± 0.0025 |
| UCCUCCUACUCGUUGCAUAGUAUUUAGUUA | 0.211 ± 0.018 | 0.00864 ± 0.002 | 0.101 ± 0.025 |
| UCCUCCUACAGGUUGCAUAGUAUAUAGUUA | 0.219 ± 0.022 | 0.00587 ± 0.0019 | 0.0129 ± 0.0046 |
| UCCUGCUACAGCUUGCAUACUAUUUAGUUA | 0.0775 ± 0.012 | 0.0046 ± 0.0019 | 0.00755 ± 0.0026 |
| UCCUGGAUCUAGCUUGCAUAGUAUUUAGUUA | 0.193 ± 0.021 | 0.00722 ± 0.0025 | 0.0755 ± 0.019 |
| UCCUGGUAGACCUUGCAUAGUAUUUAGUUA | 0.221 ± 0.022 | 0.00488 ± 0.0036 | 0.0182 ± 0.0065 |
| UCCUGGAUCAGCAUGCUUAGUAUUUAGUUA | 0.189 ± 0.019 | 0.00777 ± 0.0024 | 0.0112 ± 0.0042 |
| UCCUCCUUCAGCUUGCUUAGUAUUUAGUUA | 0.286 ± 0.015 | 0.00762 ± 0.002 | 0.0651 ± 0.022 |
| UCCUGCUACAGCAUUGCAUAGUAUUUAGUUA | 0.286 ± 0.02 | 0.0108 ± 0.0036 | 0.00946 ± 0.0029 |
| UCCUGGAUGUGUUUGCAUAGUAUUUAGUUA | 0.16 ± 0.019 | 0.00817 ± 0.0033 | 0.0181 ± 0.0055 |
| UCCUGGAACAGCUUGCAUAGUAUUUAGUUC [g2:g23:cont:t1C] | 0.191 ± 0.024 | 0.00602 ± 0.0018 | 0.00959 ± 0.0037 |
